PubChem BioAssay (NCATS)
Inconclusive results are not listed. The source made the active and inactive calls. Calls come from the whole dose curve; as a rule, active = well fitted cell-killing curve with a large enough effect; inconclusive = small, poorly fitted or top-dose-only effect, or effect the other way; inactive = flat fitted curve, though single readings scatter.

Legend:
Assay in all cases: Primary qHTS to identify gynecologic anti-cancer compounds using libraries of approved drugs and bioactive compounds (AID 1345084); note: nearly all actives have a fitted effect of over 55% in size
Settings in all cases: Gynecologic cancer cell panel viability, ATPlite luminescence, 48 h; series mostly up to 57.5 µM
[1] = tested on: OV90
Summary of the method: (§1)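 ATP-based viability (ATPlite), 1,000 cells/well, 16 h pre-incubation, 48 h compound at 37 C, 5% CO2, 15 min RT before read.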

[2] = tested on: PA-1
Summary of the method: as §1

[3] = tested on: SKOV3
Summary of the method: as §1

[4] = tested on: Tov-21-G
Summary of the method: as §1

[5] = tested on: Tov112D
Summary of the method: as §1
% is set by controls: 0 for no effect and ±100 for the full control effect.

OC[C@H]1O[C@@H](OC[C@H]2O[C@@H](OCc3ccccc3)[C@H](O)[C@@H](O)[C@@H]2O)[C@H](O)[C@@H](O)[C@@H]1O
inactive: Potency [1] | Potency [2] | Potency [3] | Potency [4] | Potency [5]

CC1=C2C[C@H]3OC(=O)[C@H](O)[C@@]4(O)[C@@H](C)[C@@H](O)[C@H](O)C([C@@]2(C)[C@H](O)[C@@H](O)C1)[C@@]34C (stereo not given in full)
inactive: Potency [1] | Potency [2] | Potency [3] | Potency [4] | Potency [5]

Nc1ncnc2c1c(COc1cccc(Cl)c1)nn2C1CCOCC1
inactive: Potency [1] | Potency [2] | Potency [3] | Potency [4] | Potency [5]

O=C(Nc1ccc(N2CCC(C(=O)N3CCOCC3)CC2)cc1)c1cnc(Oc2ccccc2)nc1
inactive: Potency [1] | Potency [2] | Potency [3] | Potency [4] | Potency [5]

CC(=O)O[C@@H]1[C@H](O[C@@H]2OC[C@](O)(CO)[C@H]2O)[C@@H](O[C@@H]2O[C@@H](C)[C@H](O)[C@@H](O[C@@H]3O[C@H](CO)[C@@H](O)[C@H](O)[C@H]3O)[C@H]2O)[C@H](OC(=O)[C@]23CCC(C)(C)C[C@H]2C2=CCC4[C@@]5(C)C[C@H](O)[C@H](O[C@@H]6O[C@H](C(=O)O)[C@@H](O)[C@H](O)[C@H]6O)[C@@](C)(C(=O)O)C5CC[C@@]4(C)[C@]2(C)CC3)O[C@@H]1C (stereo not given in full)
inactive: activity change, negative = cytotoxicity [1] 0.0108% [at 6.55 µM] | activity change, negative = cytotoxicity [2] 3.28% [at 6.55 µM] | activity change, negative = cytotoxicity [3] 27% [at 6.55 µM] | activity change, negative = cytotoxicity [4] 0.936% [at 6.55 µM] | activity change, negative = cytotoxicity [5] -2.6% [at 6.55 µM]

CC1CCC2C(C)(C)C(O)C(O)CC2(C)C12Cc1c(O)cc(CO)c(C=O)c1O2 (stereo not given)
inactive: Potency [1] | Potency [2] | Potency [3] | Potency [4] | Potency [5]

Cc1cn(-c2cc(NC(=O)c3ccc(C)c(Nc4nccc(-c5cnccn5)n4)c3)cc(C(F)(F)F)c2)cn1
inactive: Potency [1] | Potency [2] | Potency [3] | Potency [4] | Potency [5]

CC1CC(=O)C2C(O)(C1)CC(O)C13OC1c1c(O)cccc1C(=O)C23O (stereo not given)
inactive: Potency [1] | Potency [2] | Potency [3] | Potency [4] | Potency [5]

C[C@H]1CC[C@@]2(OC1)O[C@H]1CC3C4CC[C@H]5C[C@@H](O)CC[C@]5(C)C4CC(=O)[C@]3(C)[C@H]1[C@@H]2C (stereo not given in full)
inactive: Potency [1] | Potency [2] | Potency [3] | Potency [4] | Potency [5]

CC(=O)O[C@H]1[C@H](OC(=O)C(C)C)[C@]2(C)OC3(CC[C@]2(C)[C@H]2CCC[C@]4(CO4)[C@]12C)COC(=O)C3 (stereo not given in full)
inactive: Potency [1] | Potency [2] | Potency [3] | Potency [4] | Potency [5]

COC(=O)/C=C/c1ccc(O[C@@H]2O[C@H](CO)[C@@H](O)[C@H](O)[C@H]2O)cc1
inactive: Potency [1] | Potency [2] | Potency [3] | Potency [4] | Potency [5]

Oc1ccccc1-c1cc(-c2ccccc2F)[nH]n1
inactive: Potency [1] | Potency [2] | Potency [3] | Potency [4] | Potency [5]

C=Cc1ccc(O[C@@H]2O[C@H](CO[C@@H]3O[C@@H](C)[C@H](O)[C@@H](O)[C@H]3O)[C@@H](O)[C@H](O)[C@H]2O)cc1
inactive: Potency [1] | Potency [2] | Potency [3] | Potency [4] | Potency [5]

C=C1C(OC(C)=O)C(=O)C2C(C)(C)C(O)CCC2(C)C1CC(OC(C)=O)/C(C)=C/COC(C)=O (stereo not given)
inactive: Potency [1] | Potency [2] | Potency [3] | Potency [4] | Potency [5]

C/C=C/C(=O)OC1/C=C/C(O)C(OC(C)=O)CCC(=O)OC1C (stereo not given)
inactive: Potency [1] | Potency [2] | Potency [3] | Potency [4] | Potency [5]

CC(C)C(O)(CO)CCO[C@@H]1O[C@H](CO[C@H]2OC[C@](O)(CO)[C@H]2O)[C@@H](O)[C@H](O)[C@H]1O (stereo not given in full)
inactive: Potency [1] | Potency [2] | Potency [3] | Potency [4] | Potency [5]

CN1CCN(C2=Nc3ccccc3Nc3ccc(O)cc32)CC1
inactive: Potency [1] | Potency [2] | Potency [3] | Potency [4] | Potency [5]

CCC/C=C/C=C/C1CC(O)C(O)C(=O)C1CO (stereo not given)
inactive: Potency [1] | Potency [2] | Potency [3] | Potency [4] | Potency [5]

CC(C)=CCc1cc(O[C@@H]2O[C@H](CO[C@@H]3OC[C@](O)(CO)[C@H]3O)[C@@H](O)[C@H](O)[C@H]2O)ccc1O
inactive: Potency [1] | Potency [2] | Potency [3] | Potency [4] | Potency [5]

O=C(/C=C/c1ccccc1)O[C@@H]1[C@@H](CO)O[C@@](CO)(O[C@H]2O[C@H](CO)[C@@H](O)[C@H](O)[C@H]2O)[C@H]1O
inactive: Potency [1] | Potency [2] | Potency [3] | Potency [4] | Potency [5]

CC1=C(CO)CC(C(C)C2CCC3C4CC=C5CC(OC6OC(COC7OC(CO)C(O)C(O)C7O)C(O)C(O)C6O)CC(O)C5(C)C4CCC23C)OC1=O (stereo not given)
inactive: Potency [1] | Potency [2] | Potency [3] | Potency [4] | Potency [5]

Cc1ccc2nc(NC(=O)CSc3nc4c(c(=O)n3-c3ccc(F)cc3)SCC4)sc2c1
inactive: Potency [1] | Potency [2] | Potency [3] | Potency [4] | Potency [5]
